Compound activity: PubChem BioAssay, National Center for Advancing Translational Sciences (NCATS)
Only some compounds are listed: those with a hit (about 10% of all), similar ones and a draw of the others.
G9a block: G9a (human) methyltransferase inhibition. AID 504332. Potency, µM (doses to about 102 µM), for inactives: top-dose activity, negative = inhibition, usual class: inhibitors. G9a H3K9 monomethylation, AlphaScreen, 2 h. hit rate 8.8% among 350,000; note: potency is the fitted concentration of half-maximal effect; % is set by controls: 0 for no effect and ±100 for the full control effect; nearly all actives have a fitted effect of over 75% in size
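AlphaScreen read-out: biotin-H3K9 peptide (500 nM) methylation by 20 nM enzyme with 20 uM SAM, 2 h at room temperature after 15 min compound preincubation; anti-monomethyl H3K9 antibody plus donor/acceptor beads, 10 min dark.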
Six1-Eya2 blk: blocks human Six1 binding to Eya2. Q15475+O00167. AlphaScreen GST-Six1/His-Eya2 binding, biochemical; active compounds read low. activity change, % (test concentration not listed). hit rate 0.56% among 360,000; in the data active = activity change below about -65%; inconclusive = mostly about -30% to -63%; note: % is set by controls: 0 for no effect and ±100 for the full control effect
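Six1/Eya2 binding was read as AlphaScreen signal after compounds were pinned into GST-Six1 plus His-tagged Eya2 (5X stock 250/500 nM) in pH 8.0 Tris/NaCl/TCEP buffer, beads added, then incubated 1 h, 37 C, dark.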
BAZ2B inh: BAZ2B (human) inhibition | Q9UIF8 | AlphaScreen BAZ2B-H3K14Ac peptide displacement | Potency, µM (series often up to 114 µM), without a hit: at the top dose activity change, negative = inhibition, actives largely listed as inhibitors | hit rate 4.4% among 360,000; note: potency is the fitted concentration of half-maximal effect; % is set by controls: 0 for no effect and ±100 for the full control effect; nearly all actives have a fitted effect of over 60% in size
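BAZ2B 50 nM plus b-H3(5-23)K14Ac 50 nM, PBS pH 7.4/0.01% Tween-20, 30 min RT; compound added (max 110 uM), 30 min RT; streptavidin donor/Ni-chelate acceptor beads 10 ug/mL final, 20 min dark; AlphaScreen read.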
CtBP-E1A inh: CtBP/E1A binding inhibition; AlphaScreen GST-E1A/His-CtBP binding, 1536-well; active compounds read low; activity change, % (concentration not given with the values); hit rate 0.49% among 340,000; AID 651724; in the data active = activity change below about -65%; inconclusive = mostly about -30% to -63%; note: % is set by controls: 0 for no effect and ±100 for the full control effect
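In 5 uL wells, 23 nL compound meets equimolar GST-E1A and His-CtBP (5X stock 125 nM each) for 2 h, 37 °C. Beads (5X, 50 ug/mL) then 1 h, 37 °C, dark.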
JMJD2A Tudor: JMJD2A Tudor domain (human) inhibition. hit rate 4.4% among 390,000. AlphaScreen JMJD2A-Tudor / H3K4me3 peptide binding. Potency, µM (series often up to 114 µM), inactives show top-dose activity change, negative = inhibition, hits mostly inhibitors; note: potency is the fitted concentration of half-maximal effect; % is set by controls: 0 for no effect and ±100 for the full control effect; nearly all actives have a fitted effect of over 50% in size
Target sequence (O75164 whole entry, looked up, the tested form may be a part): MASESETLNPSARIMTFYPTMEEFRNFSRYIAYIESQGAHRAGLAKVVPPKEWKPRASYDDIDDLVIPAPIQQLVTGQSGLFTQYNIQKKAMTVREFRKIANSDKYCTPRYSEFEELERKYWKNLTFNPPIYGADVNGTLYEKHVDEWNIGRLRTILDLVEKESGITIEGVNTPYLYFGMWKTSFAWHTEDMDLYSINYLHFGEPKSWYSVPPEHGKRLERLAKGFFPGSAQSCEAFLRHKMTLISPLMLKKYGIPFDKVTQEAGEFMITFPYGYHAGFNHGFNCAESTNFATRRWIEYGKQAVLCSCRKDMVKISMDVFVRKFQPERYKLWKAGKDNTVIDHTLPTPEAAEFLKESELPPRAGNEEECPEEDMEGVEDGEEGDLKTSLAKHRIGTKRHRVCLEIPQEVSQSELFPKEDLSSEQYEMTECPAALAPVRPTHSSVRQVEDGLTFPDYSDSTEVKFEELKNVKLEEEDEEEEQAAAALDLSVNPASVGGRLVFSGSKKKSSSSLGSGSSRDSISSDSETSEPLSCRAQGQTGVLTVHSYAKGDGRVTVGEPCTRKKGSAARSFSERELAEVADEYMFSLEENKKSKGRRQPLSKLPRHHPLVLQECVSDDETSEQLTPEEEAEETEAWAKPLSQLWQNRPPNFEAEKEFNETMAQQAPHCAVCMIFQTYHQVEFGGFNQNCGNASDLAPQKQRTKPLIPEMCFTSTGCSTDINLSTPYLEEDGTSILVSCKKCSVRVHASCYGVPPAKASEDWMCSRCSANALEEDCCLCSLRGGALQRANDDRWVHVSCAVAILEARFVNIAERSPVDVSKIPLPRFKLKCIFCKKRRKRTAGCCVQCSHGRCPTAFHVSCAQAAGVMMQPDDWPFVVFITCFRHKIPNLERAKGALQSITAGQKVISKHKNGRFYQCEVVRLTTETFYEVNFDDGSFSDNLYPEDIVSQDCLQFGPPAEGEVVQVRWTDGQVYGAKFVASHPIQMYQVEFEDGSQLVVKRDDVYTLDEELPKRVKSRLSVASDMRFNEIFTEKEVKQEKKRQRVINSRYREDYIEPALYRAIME
HP1b chromo inh: inhibitors of HP1-beta chromodomain binding to methylated histone tails. AlphaScreen HP1-beta / biotin-H3K9me3 peptide binding. Potency, µM (doses to about 114 µM), inactives show top-dose activity change, negative = inhibition, most hits filed as inhibitors. hit rate 0.56% among 390,000. AID 540317; note: potency is the fitted concentration of half-maximal effect; nearly all actives have a fitted effect of over 70% in size
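Compound inhibition of the preformed complex between 50 nM HP1-beta and 50 nM biotinylated H3K9me3 peptide was read by AlphaScreen. Buffer was PBS pH 7.4 with 0.01% Tween-20. Incubations ran 30 min at room temperature, with 10 ug/mL donor/acceptor beads.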
* hit, by the source's call; ? = inconclusive; . = not tested or not shown; [ ] = another dose, or the depositor's remark. Unless noted, calls come from the whole dose curve; as a rule, active = well fitted inhibition curve with a large enough effect; inconclusive = small, poorly fitted or top-dose-only effect; inactive = no such curve, though single readings can be large or run the other way.

SMILES | G9a block | Six1-Eya2 blk | BAZ2B inh | CtBP-E1A inh | JMJD2A Tudor | HP1b chromo inh
Cc1ccc(Cc2c(C)nc3nc(SCC(=O)NCCC(C)C)nn3c2C)cc1 | -4.5%[59 µM] | . | -2.6% | . | -17.7% | 14.7%
CC(C)CCNC(=O)CC1Nc2c3ccccc3nc(=S)n2C1=O (stereo not drawn) | 56.2µM* | 4.9 | -30.6% | 1.8 | 10.5% | 38.2%
Cc1ccc(Nc2cc(C)c(O)c(C)c2)cc1 | 25.1µM* | -14.5 | 7.08µM* | -4.4 | 39.8µM* | 50.1µM*
O=C(O)CC(c1cccc(Cl)c1)n1cccc1 (stereo not drawn) | -17.4% | 1.2 | -4.7% | 4.0 | 89.1µM* | 0.7%
COc1cc2c(cc1OC)-c1nnnn1C(C)(C)C2 | -0.6%[59 µM] | -0.7 | -1.1% | 1.8 | -2.6% | 38.5%
COc1ccc(N2CCN(C(=O)CCn3nc(C)c(S(=O)(=O)N4CCCC4)c3C)CC2)cc1 | -39.0%[59 µM] | . | ? | . | -24.2% | 2.3%
COc1ccc(N2CCN(Cc3nnnn3C3CCCCC3)CC2)cc1 | 50.1µM* | 7.7 | -39.0% | 2.3 | -26.8% | ?
COc1cc(/C=C(/C#N)c2nc(-c3cc4ccccc4oc3=O)cs2)ccc1O | -33.4%[59 µM] | . | -1.4% | . | -19.0% | 25.8%
CN1C(=O)c2cccc(N(C)C)c2C1=O | 5.8% | 2.1 | 12.2% | -12.6 | 3.8% | 35.6%
CCCCN1CCC(n2c(=O)[nH]c3ccccc32)CC1 | 9.47µM* | . | . | . | . | .
NC(=O)CCCCC1CCSS1 (stereo not drawn) | 13.6%[59 µM] | . | . | . | . | .
N[C@H](C(=O)O)[C@H]1C[C@H]1C(=O)O | 43.6%[59 µM] | . | . | . | . | .
O=C(O)c1cc2ncc(-c3[nH]ncc3[N+](=O)[O-])cn2n1 | -47.3% | -20.8 | -20.7% | -19.9 | 79.4µM* | -24.1%
Cc1c(CCC(=O)O)c(=O)oc2c(C)c3occ(-c4ccc(Cl)cc4)c3cc12 | ? | -86.3* | 56.2µM* | -80.6* | ? | ?
OCCN1CCN(C(=S)NCCc2ccccc2)CC1 | -1.2%[59 µM] | 2.1 | -2.5% | 9.9 | 0.0%[11.4 µM] | 27.2%
COc1ccc(C(=O)C2CCCN(Cc3cc(C)c(O)c(C)c3)C2)c(OC)c1 (stereo not drawn) | . | -14.7 | 0.3% | -5.4 | -15.8% | 7.6%
O=C1/C(=C/c2cccnc2)SC(=S)N1c1ccccc1 | ? | 2.5 | 7.8% | . | -3.6% | 27.9%
CCOc1ccc(C(NC(=O)CC)c2c(O)ccc3ccccc23)cc1 (stereo not drawn) | ? | 11.6 | -31.0% | . | -27.3% | -1.7%
Cc1nc2c(C)cccn2c1/C(O)=C1\C(=O)C(=O)N(CCN(C)C)C1c1ccccc1 (stereo not drawn) | 6.1%[12.7 µM] | 3.2 | -0.5% | 5.2 | -5.2% | 14.4%
Cc1nc2cc(-c3ccsc3-n3c(C)ccc3C)[nH]n2c(=O)c1Cl | ? | -77.7* | 50.1µM* | ? | ? | -18.9%
CCC(C(=O)NCCc1ccc(OC)c(OC)c1)n1nc(C)c2sc3ccccc3c2c1=O (stereo not drawn) | 0.0%[59 µM] | . | -5.5% | . | -15.9% | 35.5%
CCCCCCC(=O)Nc1c2c(nc3ccccc13)N(C)CC2 | 6.5%[59 µM] | 3.8 | ? | 2.1 | -2.9% | 37.3%
Cc1ccc(Nc2ccc(N)cc2S(=O)(=O)O)cc1 | 31.6µM* | -10.4 | ? | . | -31.0% | -0.6%
CC(=C/C(=O)O)/C=C/c1ccc([N+](=O)[O-])cc1 | 56.2µM* | 7.6 | ? | 8.1 | -6.6% | 32.3%
CCc1ccc(NC(=O)CN2C(C(=O)OC)=C(c3ccccc3)c3ccccc3S2(=O)=O)cc1 | -30.3%[59 µM] | . | -5.6% | . | -5.5% | 15.1%
SMILES | G9a block | Six1-Eya2 blk | BAZ2B inh | CtBP-E1A inh | JMJD2A Tudor | HP1b chromo inh
CCOC(=O)C1CCCCN1Cc1cccc(F)c1 (stereo not drawn) | 3.55µM* | 7.4 | 50.1µM* | 11.8 | 22.4µM* | ?
Cc1ccc2nc(Cl)c3cc(C(=O)NCCCN4CCCC4)sc3c2c1 | 50.1µM* | -10.8 | -3.4% | -5.9 | -31.9% | 16.9%
Cc1cc(-c2nnc(SCC(=O)Nc3cccc(Cl)c3)n2N)n[nH]1 | 2.7% | -1.5 | 56.2µM* | -0.8 | -2.3% | 44.5%
CC1CCN(C(=O)CSc2nnc(NC(=O)Nc3ccccc3)s2)CC1 | 12.6µM* | . | -3.4% | . | -22.1% | 54.9%
CC(OC(=O)c1cc(=O)c2ccccc2o1)C(=O)Nc1ccc(N(C)C)cc1 (stereo not drawn) | 3.16µM* | -1.2 | -1.9% | -2.3 | ? | 15.7%
COc1ccc2nc(C)cc(Nc3ccc(N4CCOCC4)cc3)c2c1 | ? | ? | ? | -1.3 | ? | -14.2%
Cc1cccc(Cn2c(SCc3ccc(C(=O)NCc4cccs4)cc3)nc3cccnc32)c1 | ? | . | -3.8% | . | -14.9% | 29.3%
O=C(O)Cn1cc(C(=S)N2CCCCC2)c2ccccc21 | 10µM* | 0.0 | 5.7% | 9.4 | ? | -8.8%
Cc1ccc(CN2C(=O)C(O)(c3c(C)[nH]c4ccccc34)c3ccccc32)cc1 (stereo not drawn) | ? | . | 44.7µM* | . | ? | ?
CCOc1ccccc1N(CC(=O)NCCSc1ccccc1)S(=O)(=O)c1ccccc1 | -30.6%[59 µM] | . | -7.2% | . | -11.4% | 3.8%
Cc1ccc(-c2cc(-c3ccc4c(c3)NC(=O)CO4)nc3c2COc2ccccc2-3)cc1 | 7.5%[59 µM] | . | -33.5% | . | -11.9% | 35.8%
CCCC(=O)Nc1sc2c(c1C(=O)OC)C(C(=O)OC)CC2 (stereo not drawn) | -3.0%[59 µM] | 4.3 | 9.0% | 3.5 | -11.5% | 11.1%
O=C(O)c1ccc(OCCOc2ccccc2)cc1 | -0.9% | -6.4 | -10.6% | . | -3.6% | 32.9%
CCOc1ccc(C(c2c(C)[nH]n(-c3ccccc3)c2=O)c2c(C)[nH]n(-c3ccccc3)c2=O)cc1OC | 8.91µM* | . | ? | . | ? | ?
O=C(NNc1ccccc1F)c1cccs1 | . | . | . | . | -10.2% | 57.8%
O=[N+]([O-])c1ccc(Cl)cc1CN1CCCCCC1 | 22.4µM* | -7.9 | ? | -13.9 | 20µM* | ?
CC(=O)N=c1sc(S(N)(=O)=O)nn1C | 12.6µM* | 5.7 | -16.6% | 2.7 | -7.2% | 33.9%
